Source: the supplement of paper PMC10646978
± gives the standard deviation.

Legend:
Conditions in all cases: modulator concentration 10 µM
[1] = test system: RAW-Dual (murine macrophage reporter line); test: NF-kB reporter (SEAP) activity fold change vs agonist alone; higher = enhanced NF-kB activity
Method in brief: (§1)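 RAW-Dual murine macrophage reporter cells were plated at 50 000 per well in 384-well plates, pin-transferred compound to 10 μM final, and pre-incubated for 1 hour at 37 °C before a PRR agonist was added and the cells incubated overnight. NF-κB activity was read from supernatant SEAP with QUANTI-Blue at 620 nm absorbance, and IRF activity from Lucia luciferase with QUANTI-Luc by luminescence. Each signal was expressed as fold change by dividing by the mean agonist-only control on the same plate. Two replicate plates were averaged, with errors obtained by propagation.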

[2] = test system: RAW-Dual (murine macrophage reporter line); test: IRF reporter (Lucia luciferase) activity fold change vs agonist alone; higher = enhanced IRF activity
Method in brief: as §1

[3] = test system: RAW-Dual (murine macrophage reporter line); test: viability score (confluency relative to resting cells, overnight) (fraction); higher = more viable, active = viable (0.7 or more)
Method in brief: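 RAW-Dual macrophages in 384-well plates were incubated overnight with compound, final concentration 10 μM. Confluency images from IncuCyte were processed in IncuCyte software into two masks covering all imaged wells. The viability score is each well's confluency relative to resting cells, and a compound met the cutoff when both masks exceeded 70% of resting cells.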

[4] = agonist: CpG ODN 1826 0.5 ug/mL

Row | SMILES | NF-kB reporter [1, 4] | NF-kB reporter ([1]; agonist: LPS 0.1 ug/mL) | NF-kB reporter ([1]; agonist: MPLA […]) | IRF reporter ([2]; agonist: 3'3'-cGAMP 10 ug/mL) | IRF reporter ([2]; agonist: LPS 0.1 ug/mL) | IRF reporter ([2]; agonist: MPLA […]) | viability score [3]
1 | Br.Cc1ccc(-c2csc(N3N=C(c4ccc(F)cc4)CC3c3ccc(C(C)C)cc3)n2)cc1C (stereo unspecified) | 0.948 ± 0.083 | 1.01 ± 0.072 | 0.903 ± 0.088 | 0.824 ± 0.027 | 1.35 ± 0.14 | 1.13 ± 0.099 | 1 (active)
2 | COc1ccc(Cl)cc1C(=O)Nc1ccc(NC(=O)c2ccccc2)cc1 | 0.907 ± 0.079 | 1.12 ± 0.11 | 0.949 ± 0.057 | 0.937 ± 0.023 | 1.34 ± 0.2 | 1.09 ± 0.25 | 1.02 (active)
3 | O=C(Cc1ccc([N+](=O)[O-])cc1)NN=Cc1ccncc1 | 0.864 ± 0.26 | 1.08 ± 0.098 | 1.03 ± 0.16 | 0.964 ± 0.038 | 1.15 ± 0.18 | 1.44 ± 0.42 | 1 (active)
4 | CC(COc1ccccc1)N(CCCl)Cc1ccccc1.Cl (stereo unspecified) | 0.328 ± 0.025 | 0.177 ± 0.015 | 0.355 ± 0.012 | 0.053 ± 0.0051 | 0.0504 ± 0.0018 | 0.0594 ± 0.011 | 0.186 (inactive)
5 | Fc1ccc(Nc2nc(NN=Cc3ccccc3F)nc(N3CCCCC3)n2)cc1 | 1.41 ± 0.13 | 0.987 ± 0.12 | 1.02 ± 0.096 | 1.16 ± 0.081 | 1.26 ± 0.18 | 1.74 ± 0.28 | 1.01 (active)
6 | COc1ccc(C=CC(=O)Nc2ccc([N+](=O)[O-])cc2)cc1Br | 1.06 ± 0.17 | 0.991 ± 0.14 | 0.905 ± 0.11 | 0.996 ± 0.044 | 1.28 ± 0.18 | 1.43 ± 0.42 | 1.01 (active)
7 | Cc1ncsc1C(=O)NC1CCC(F)(F)CC1 | 1.06 ± 0.068 | 1.1 ± 0.088 | 0.991 ± 0.033 | 0.68 ± 0.034 | 1.01 ± 0.057 | 1 ± 0.1 | 0.999 (active)
8 | O=C1[C@H](CC[C@H](O)c2ccc(F)cc2)[C@@H](c2ccc(O)cc2)N1c1ccc(F)cc1 | 1.11 ± 0.11 | 1.05 ± 0.051 | 1.29 ± 0.12 | 0.927 ± 0.063 | 0.98 ± 0.084 | 1.21 ± 0.11 | 0.97 (active)
9 | CN(C)CCOC(=O)COc1ccc(Cl)cc1.Cl | 1.11 ± 0.084 | 1.09 ± 0.088 | 1.01 ± 0.038 | 0.882 ± 0.076 | 0.963 ± 0.043 | 0.964 ± 0.08 | 0.999 (active)
10 | CN(C)C1C(O)=C(C(N)=O)C(=O)C2(O)C(O)=C3C(=O)c4c(O)cccc4C(C)(O)C3CC12.Cl (stereo unspecified) | 1.11 ± 0.097 | 1 ± 0.053 | 1.01 ± 0.021 | 0.844 ± 0.056 | 0.937 ± 0.1 | 0.921 ± 0.072 | 1 (active)
11 | CCCCC1=NC2(CCCC2)C(=O)N1Cc1ccc(-c2ccccc2-c2nn[nH]n2)cc1 | 1.05 ± 0.079 | 0.951 ± 0.08 | 0.978 ± 0.026 | 0.948 ± 0.052 | 1.01 ± 0.15 | 0.945 ± 0.18 | 1 (active)
12 | CCN1CCN(S(=O)(=O)c2ccc(Oc3ccccc3)cc2)CC1 | 1 ± 0.061 | 1.01 ± 0.11 | 1.09 ± 0.036 | 0.905 ± 0.043 | 1.09 ± 0.1 | 1.03 ± 0.21 | 0.996 (active)
13 | O=C(c1ccc(Cl)cc1)c1ccc(N2CCOCC2)c([N+](=O)[O-])c1 | 0.696 ± 0.061 | 1.04 ± 0.08 | 0.735 ± 0.044 | 1.11 ± 0.027 | 1.62 ± 0.24 | 1.41 ± 0.24 | 1 (active)
